Laboratory results: PubChem BioAssay AID504333 (National Center for Advancing Translational Sciences (NCATS), 2011)
Among all 360,000 compounds or so, about 16,000 (4.4%) were called active. About 9% were inconclusive and are not listed. The call rests on the fitted dose curve; in most records, active means well fitted inhibition curve with a large enough effect; inconclusive means small, poorly fitted or top-dose-only effect; inactive means no such curve, though single readings can be large or run the other way. What follows is part of a selection rich in actives, with near analogues and random picks from the rest. Where a call stands in place of a potency, no number is given.

Target: Bromodomain adjacent to zinc finger domain protein 2B (Homo sapiens) (UniProt Q9UIF8)
Assay: qHTS Assay for Inhibitors of BAZ2B; further: nearly all actives have a fitted effect of over 60% in size
Conditions: AlphaScreen BAZ2B-H3K14Ac peptide displacement; series mostly up to 114 µM
How it was run: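 In this displacement format the biotinylated H3(5-23) peptide acetylated at Lys14 serves as ligand at 50 nM, with BAZ2B at 50 nM in PBS pH 7.4 containing 0.01% Tween-20. Donor and acceptor beads are 10 ug/mL final.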
Potency means the concentration at half of the fitted maximal effect.

Chain of Bromodomain adjacent to zinc finger domain protein 2B (Homo sapiens) (Q9UIF8 whole entry, looked up, the tested form may be a part): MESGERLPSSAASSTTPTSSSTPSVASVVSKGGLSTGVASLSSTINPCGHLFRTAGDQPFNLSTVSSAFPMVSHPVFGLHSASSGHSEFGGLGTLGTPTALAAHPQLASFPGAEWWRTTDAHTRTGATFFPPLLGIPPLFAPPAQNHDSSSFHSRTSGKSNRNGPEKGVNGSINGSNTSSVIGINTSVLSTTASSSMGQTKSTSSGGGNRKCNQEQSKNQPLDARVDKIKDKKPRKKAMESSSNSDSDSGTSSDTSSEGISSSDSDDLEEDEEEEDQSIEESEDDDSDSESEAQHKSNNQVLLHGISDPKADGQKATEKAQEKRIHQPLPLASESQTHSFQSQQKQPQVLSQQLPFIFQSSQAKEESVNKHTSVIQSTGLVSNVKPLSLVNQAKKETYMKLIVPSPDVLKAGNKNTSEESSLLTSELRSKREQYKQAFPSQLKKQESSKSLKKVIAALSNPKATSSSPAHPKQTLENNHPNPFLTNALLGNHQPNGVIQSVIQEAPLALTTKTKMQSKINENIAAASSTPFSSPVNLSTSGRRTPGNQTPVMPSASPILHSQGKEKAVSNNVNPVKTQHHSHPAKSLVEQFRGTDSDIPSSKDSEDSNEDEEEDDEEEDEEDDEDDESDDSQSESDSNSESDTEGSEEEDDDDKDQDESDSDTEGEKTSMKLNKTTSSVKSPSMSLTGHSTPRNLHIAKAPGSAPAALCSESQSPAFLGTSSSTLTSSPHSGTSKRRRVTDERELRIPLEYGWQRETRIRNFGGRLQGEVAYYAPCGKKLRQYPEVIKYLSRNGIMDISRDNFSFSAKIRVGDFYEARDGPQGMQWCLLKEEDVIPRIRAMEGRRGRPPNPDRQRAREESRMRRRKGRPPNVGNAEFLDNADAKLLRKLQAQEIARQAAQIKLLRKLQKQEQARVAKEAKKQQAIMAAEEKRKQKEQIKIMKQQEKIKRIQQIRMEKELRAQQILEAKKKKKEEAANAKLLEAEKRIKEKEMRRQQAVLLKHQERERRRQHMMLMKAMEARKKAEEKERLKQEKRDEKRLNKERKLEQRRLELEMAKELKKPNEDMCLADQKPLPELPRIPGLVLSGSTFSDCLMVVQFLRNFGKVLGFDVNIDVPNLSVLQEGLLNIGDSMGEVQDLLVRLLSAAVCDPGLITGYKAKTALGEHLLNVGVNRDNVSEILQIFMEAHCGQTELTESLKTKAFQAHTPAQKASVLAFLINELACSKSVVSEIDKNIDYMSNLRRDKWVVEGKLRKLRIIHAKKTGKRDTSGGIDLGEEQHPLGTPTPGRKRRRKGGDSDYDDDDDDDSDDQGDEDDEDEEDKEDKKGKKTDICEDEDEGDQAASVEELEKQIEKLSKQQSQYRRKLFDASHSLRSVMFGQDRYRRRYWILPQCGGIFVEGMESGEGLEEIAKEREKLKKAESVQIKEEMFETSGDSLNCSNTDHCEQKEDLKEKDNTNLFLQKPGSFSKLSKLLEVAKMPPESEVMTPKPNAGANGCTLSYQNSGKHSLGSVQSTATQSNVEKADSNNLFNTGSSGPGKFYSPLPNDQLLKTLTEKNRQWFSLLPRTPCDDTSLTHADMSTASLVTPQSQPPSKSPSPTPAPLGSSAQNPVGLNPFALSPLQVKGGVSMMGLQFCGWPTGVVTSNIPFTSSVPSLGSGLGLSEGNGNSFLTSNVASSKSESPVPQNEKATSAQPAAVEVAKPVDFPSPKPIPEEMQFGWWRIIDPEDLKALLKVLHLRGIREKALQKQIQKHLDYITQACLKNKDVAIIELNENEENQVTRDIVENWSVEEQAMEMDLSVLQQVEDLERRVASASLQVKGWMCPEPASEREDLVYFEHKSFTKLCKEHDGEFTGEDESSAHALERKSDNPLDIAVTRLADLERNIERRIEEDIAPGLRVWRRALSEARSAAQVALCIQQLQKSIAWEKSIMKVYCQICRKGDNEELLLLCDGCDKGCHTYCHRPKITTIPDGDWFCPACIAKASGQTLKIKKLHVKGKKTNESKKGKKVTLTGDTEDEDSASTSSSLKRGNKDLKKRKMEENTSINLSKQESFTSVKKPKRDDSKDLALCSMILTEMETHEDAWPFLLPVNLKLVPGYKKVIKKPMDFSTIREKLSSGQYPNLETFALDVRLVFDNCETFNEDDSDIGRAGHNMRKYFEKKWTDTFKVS

Compound	Potency
CCOc1cc(/C=C(\C#N)c2nc(-c3cccs3)c(NC(C)=O)s2)ccc1O	inactive
O=C(CCC1N=C2c3ccccc3N=C(SCc3ccccc3F)N2C1=O)NCCc1ccccc1 (centres undefined)	inactive
CCCn1c(=N)c(C(=O)NCc2ccccc2)cc2c(=O)n3cccc(C)c3nc21	inactive
Cc1ccc(N(C)C(=O)C2CCN(S(=O)(=O)c3ccc4c(c3)CCCN4C(=O)C3CCC3)CC2)cc1	inactive
Cc1ccc(C(=O)COC(=O)C(Cc2c[nH]c3ccccc23)NC(=O)c2ccc(Br)cc2)cc1 (centres undefined)	inactive
COc1cccc(N=C2SC(C(=O)Nc3cccc(Cl)c3)CC(=O)N2C)c1 (centres undefined)	inactive
Cc1cc2oc(C(=O)N(Cc3ccc(Cl)cc3)Cc3ccco3)c(C)c2cc1Cl	inactive
O=C(CS(=O)(=O)c1cccc2nsnc12)N1CCN(c2cccc(Cl)c2)CC1	inactive
COc1ccc(CNC(=O)Cn2nnc(-c3ccccc3F)n2)cc1	inactive
COc1ccc(CNC(=O)c2cc3c(=O)[nH]c4ccc(C)cc4c3s2)c(OC)c1	inactive
Cc1c(C(=O)Nc2cccc(Cl)c2)oc2ccc(S(=O)(=O)N3CCOCC3)cc12	inactive
O=C(NCCc1ccc(Cl)cc1)c1cccc(N2CCCC2=O)c1	inactive
O=C(CSc1nnc(COc2ccc(Cl)cc2)n1Cc1ccco1)N1CCNC1=O	inactive
COc1ccccc1CNC(=O)Cn1nc(C)c2nn(-c3ccc(Cl)cc3)c(C)c2c1=O	inactive
CSCCC(NC(=O)c1ccco1)C(=O)Nc1cc(C)ccn1 (centres undefined)	inactive
COc1ccc(C)cc1Nc1nc(-c2c(C)[nH]c3ccccc23)cs1	50.1 µM (active)
CCN(C(=O)c1sc2cc(OC)ccc2c1Cl)c1ccccc1	inactive
O=C(O)c1ccc(-n2cccc2)cc1O	56.2 µM (active)
O=C(CN1CCN(S(=O)(=O)c2ccc(F)cc2)CC1)Nc1ccccc1F	inactive
CCc1nnc(SCc2nc(-c3cccc(C)c3)oc2C)c2cc3sc(C)cc3n12	inactive
CCc1nc2cccnc2n1-c1ccc(CC(=O)Nc2c(C)cccc2C)cc1	inactive
C/C=C\C=C\C(=O)N1CC2(CC(c3cccc(NC(=O)/C(C)=C\C)c3)=NO2)C[C@H]1C(N)=O (some centres undefined)	inactive
COc1ccc(OC)c(NC(=O)CSC2=Nc3ccccc3C3=NC(CC(=O)NCc4ccc(F)cc4)C(=O)N23)c1 (centres undefined)	inactive
CC(C)c1ccc(Nc2nnc(SCC(=O)c3nnc(-c4ccccc4)o3)s2)cc1	35.5 µM (active)
Cn1c(=O)c(C(=O)O)nn(-c2ccccc2)c1=O	inactive

Compound	Potency
O=C(NC1CCCCC1)c1ccc2c(c1)N(Cc1ccc(Cl)cc1)C(=O)c1ccccc1S2=O (centres undefined)	inactive
CC1CCCN(CC(O)COCc2ccccc2)C1 (centres undefined)	inactive
COc1ccc(S(=O)(=O)Nc2cc3c(C(=O)OC(C)C)c(C)oc3c3ccccc23)cc1	inactive
COc1ccc(NC(=O)C(=O)NCc2ccco2)cc1	inactive
c1ccc(CN2CCC(N=C3NN=C(c4ccc5c(c4)OCCO5)CS3)CC2)cc1	39.8 µM (active)
Cc1cccc(CC(=O)N2CC(=O)Nc3ccc(F)cc3C2c2ccccc2)c1 (centres undefined)	inactive
CC(C)c1ccc(NC(=O)CN(C)S(=O)(=O)c2ccc3c(c2)c(=O)n(C)c(=O)n3C)cc1	inactive
Cc1cccc(NC(=O)c2cccc(S(=O)(=O)N3CCCC3)c2)n1	inactive
Cc1nnc(N/N=C/C2CC=CCC2)[nH]c1=O (centres undefined)	inactive
CC1CC(C)CN(CCOc2cccc3ccccc23)C1 (centres undefined)	inactive
COC(=O)C(=Nc1ccccc1)/C(C(=O)C(=O)N(C)c1ccccc1)=C(\O)c1ccc(Cl)cc1	50.1 µM (active)
O=C(CCN1C(=O)/C(=C/c2cccs2)SC1=S)NNC(=O)c1cccc(O)c1	inactive
CCc1cccc(C)c1Nc1c(-c2ccc(N(C)C)cc2)nc2ncccn12	10 µM (active)
Cc1c(CC(=O)N2CCN(C(=O)C3COc4ccccc4O3)CC2)c(=O)oc2c(O)c(O)ccc12 (centres undefined)	7.94 µM (active)
CCOc1cc(/C=C2\SC(N3CCCCC3)=NC2=O)ccc1O	inactive
CCOC(=O)N1CCN(C(c2cccnc2)c2ccc3cccnc3c2O)CC1 (centres undefined)	15.8 µM (active)
C#CCOCCOCCOCCNc1nc(N2CCN(C(=O)[C@H](CCC(=O)O)n3cc(C(N)CO)nn3)CC2)nc(N2CCN(C(=O)[C@H](CCCCN)n3cc(C(N)[C@H](C)CC)nn3)CC2)n1 (some centres undefined)	14.1 µM (active)
COc1cc(C)cc(CN2CCC(Cc3ccccc3)CC2)c1O	inactive
O=C(CCCCCN1C(=O)c2cccc3cccc(c23)C1=O)NCc1ccco1	inactive
Cc1ccc(C)c(OCC(=O)Nc2sc3c(c2C#N)CCCC3)c1C	inactive
CCOC(=O)c1c(C)n(S(=O)(=O)c2ccc(C)cc2C)c2ccc(NS(=O)(=O)c3ccc(C)cc3C)cc12	inactive
O=C(O)CCC(=O)NCc1ccc2[nH]c3c(c2c1)CCCC3	inactive
Cc1cccc(C)c1Nc1c(-c2ccccc2O)nc2ncccn12	inactive
O=C(NC1CC(=O)N(c2ccc(F)cc2)C1)c1ccc(S(=O)(=O)N2CCCC2)cc1 (centres undefined)	inactive
CCCCc1nnc(NC(=O)CSc2nc(C)cc(=O)[nH]2)s1	inactive

Compound	Potency
Cc1cc(C)cc(NS(=O)(=O)c2cc3c(cc2C)NC(=O)CO3)c1	inactive
Cc1ccc2c(=O)c(C(=O)c3cccc(Cl)c3)cn(CC(=O)NCc3ccccc3)c2n1	inactive
COc1cc(OC)cc(C(=O)NC(=S)N2CCN(c3ccc(C(F)(F)F)cc3[N+](=O)[O-])CC2)c1	inactive
Oc1ccc(N=Cc2sc3ccccc3c2Cl)cc1	31.6 µM (active)
Cc1ccc(Nc2cc(C)nc3c(C)ccc([N+](=O)[O-])c23)cc1	10 µM (active)
COc1cc(OC)c(NC(=O)c2c3c(nn2C)-c2ccccc2SC3)cc1Cl	inactive
CCOC(=O)c1ccc(NC(=O)C2CC(=O)N(c3ccc(C(C)C)cc3)C2)cc1 (centres undefined)	inactive
O=[N+]([O-])c1cc(C(F)(F)F)ccc1NCCc1ccncc1	inactive
CC(C)(C)c1ccc(S(=O)(=O)N2CCN(C(=O)c3cc(-c4ccc(Br)cc4)n[nH]3)CC2)cc1	inactive
Nc1ccc(Nc2ccccc2)cc1	35.5 µM (active)
Cc1ccsc1CN(C(=O)c1oc2ccc(Br)cc2c1C)C1CCS(=O)(=O)C1 (centres undefined)	inactive
c1ccc(C(c2ccccc2)N2CCN(Cc3nnnn3C3CCCCC3)CC2)cc1	inactive
N[C@@H](Cc1ccccc1)C(=O)N1CCOCC1	inactive
Cc1cc(C(=O)O)ccc1[N+](=O)[O-]	inactive
O=C(NCc1ccccn1)c1ccc2nc(-c3ccco3)c(-c3ccco3)nc2c1	11.2 µM (active)
COc1ccc(OCCCC(=O)Oc2ccc(OC)cc2)cc1	inactive
O=C(O)CCC(=O)N(Cc1cccs1)Cc1cccs1	56.2 µM (active)
COCn1c(COc2ccccc2)nc2ccccc21	inactive
CCN(CC)S(=O)(=O)c1ccc(C(=O)N=c2sc3cccc(OC)c3n2C)cc1	inactive
CCOC(=O)CCc1c(C)c2ccc(OCc3nn[nH]n3)c(C)c2oc1=O	inactive
CN(NS(=O)(=O)c1cccs1)c1ncc(C(F)(F)F)cc1Cl	56.2 µM (active)
CC(=O)c1cc(C#N)c(SCC(=O)Nc2nccs2)nc1C	inactive
Cc1cccc(C(CC(=O)NCC2(c3ccccc3)CCCC2)c2ccccc2)c1O (centres undefined)	inactive
Nc1ccc(-c2sc(N)nc2-c2ccccc2)cc1	50.1 µM (active)
Cc1cs/c(=N\N=C\c2ccc(O)cc2)n1Cc1ccco1	44.7 µM (active)

Compound	Potency
COc1ccc2c(c1OC)C(=O)N(c1ncn[nH]1)C2	56.2 µM (active)
Cc1ccc(CCCOC(=O)C[N+]2(C)CCCC2)cc1	50.1 µM (active)
COC(=O)c1c(NC(=O)C(C)Oc2ccc(Cl)c(C)c2)sc(C)c1C (centres undefined)	inactive
COc1ccc(NC(=O)CSc2nc3ccccc3c(=O)n2C)cc1	inactive
CC1=NN(c2ccccc2)C(=O)C1C(=O)c1ccc([N+](=O)[O-])cc1 (centres undefined)	inactive
COc1cccc(CNC(=O)Cn2c(=O)c3cccn3c3ccc(F)cc32)c1OC	inactive
COc1ccc(C2=NC3(CCCCC3)N(CC(=O)Nc3ccc(C(C)C)cc3)C2=O)cc1	inactive
COc1cc(NC(=O)c2nc3ccccc3nc2C)cc(OC)c1OC	inactive
O=C(Nc1ccccc1)O/N=C1\CCCCC1c1ccc([N+](=O)[O-])cc1[N+](=O)[O-] (centres undefined)	inactive
CC(=O)c1c(C)n(S(=O)(=O)c2ccc(Cl)cc2)c2ccc(NS(=O)(=O)c3ccc(Cl)cc3)cc12	inactive
COc1cccc(N2CCN(S(=O)(=O)c3ccc4c(c3)CCCN4C(C)=O)CC2)c1	inactive
Fc1ccc(-c2ccc(CNCc3ccccn3)o2)cc1Cl	31.6 µM (active)
CCOC(=O)C1CCN(c2ncnc3c2c(-c2ccccc2)cn3-c2cccc(C)c2)CC1	inactive
CCN(CC)CCC(c1ccc2c(c1)OCO2)c1c(OC)cc(OC)c2c(-c3ccccc3)cc(=O)oc12 (centres undefined)	inactive
COc1ccc(N2CCN(Cc3nnc(-c4ccccc4)o3)CC2)cc1	inactive
O=C(CNCc1ccco1)Nc1cc(S(=O)(=O)N2CCOCC2)ccc1N1CCCC1	50.1 µM (active)
CCOC(=O)c1cc2cc3ccccc3cc2oc1=O	inactive
Cc1ccc(CN2CCCn3nc(C(=O)NCc4ccccc4Cl)cc3C2=O)cc1	inactive
COc1cccc(-c2cc(C(=O)Nc3ccc(C)cc3)[nH]n2)c1	inactive
Cc1oc2ccc(O)c(CN3CCC(C)CC3)c2c1C(=O)Nc1ccccc1	inactive
CCc1ccc(CNC(=O)c2cc3c(=O)n(CC)c4ccccc4c3s2)cc1	inactive
CC(C)c1cc(CN2CCOCC2)cc(C(C)C)c1O	inactive
CCCN1CCN(CCCNC(=O)c2ccc3nc(Cc4ccccc4)oc3c2)CC1	inactive
Cc1nnc(C)n1-c1ccc(C(=O)Nc2cccc(Br)c2)cc1	inactive
